“And” between values parts separate entries of the source, which are not always exact repeats. Identical values can stand only once. The source made the active and inactive calls. The call rests on the fitted dose curve.
Potency means the concentration at half of the fitted maximal effect.

Chain of Glucocorticoid receptor (Homo sapiens) (P04150 whole entry, looked up): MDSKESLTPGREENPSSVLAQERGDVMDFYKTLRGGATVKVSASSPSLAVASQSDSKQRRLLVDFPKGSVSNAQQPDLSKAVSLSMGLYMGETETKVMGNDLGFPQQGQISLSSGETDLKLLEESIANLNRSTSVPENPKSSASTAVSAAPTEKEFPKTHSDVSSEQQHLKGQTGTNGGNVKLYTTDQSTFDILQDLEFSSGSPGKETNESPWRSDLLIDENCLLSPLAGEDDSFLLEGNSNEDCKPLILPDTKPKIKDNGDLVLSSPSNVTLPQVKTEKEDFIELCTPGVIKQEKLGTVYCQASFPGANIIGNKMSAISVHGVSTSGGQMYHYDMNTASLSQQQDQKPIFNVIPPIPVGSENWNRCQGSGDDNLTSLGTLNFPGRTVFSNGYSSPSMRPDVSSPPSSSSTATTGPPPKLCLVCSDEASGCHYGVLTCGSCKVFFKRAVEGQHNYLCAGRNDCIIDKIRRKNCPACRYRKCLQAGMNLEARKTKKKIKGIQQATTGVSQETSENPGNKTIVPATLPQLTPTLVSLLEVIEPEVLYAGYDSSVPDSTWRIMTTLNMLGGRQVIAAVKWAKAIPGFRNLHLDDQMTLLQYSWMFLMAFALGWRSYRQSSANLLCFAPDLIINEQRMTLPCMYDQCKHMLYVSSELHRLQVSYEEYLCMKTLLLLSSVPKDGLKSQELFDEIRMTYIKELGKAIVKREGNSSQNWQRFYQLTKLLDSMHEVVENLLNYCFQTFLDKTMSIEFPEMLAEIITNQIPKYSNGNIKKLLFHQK

The experiment addresses Glucocorticoid receptor (Homo sapiens) (UniProt P04150). Kind of experiment: GR-EFC Redistribution (AID 451). Conditions: CHO-K1 GR-EFC translocation, beta-gal luminescence, 2 h. From the text:
NIH Molecular Libraries Screening Centers Network [MLSCN]
NIH Chemical Genomics Center [NCGC]
The glucocorticoid receptor (GR) is a cytoplasmic receptor that belongs to the nuclear receptor family of ligand-dependent transcription factors. Upon glucocorticoid binding to its receptor, the glucocorticoid-GR complex translocates into the nucleus, where it binds as a dimer to specific DNA sequences (glucocorticoid response elements), enhancing or suppressing transcription of a wide variety of glucocorticoid-responsive genes. In addition to their important roles in normal physiology and metabolism, glucocorticoids are administered exogenously as treatments for a wide variety of allergic, autoimmune, and neoplastic conditions. Identification of compounds that modulate aspects of GR signalling would be useful in dissecting glucocorticoid response pathways as well as developing GR modulators with more targeted clinical effects.
Traditionally, GR modulators have been identified using receptor binding or direct transactivation assays. However, assays for glucocorticoid-dependent nuclear translocation can also be used to screen for compounds affecting GR signaling.
Immunocytochemical staining has been used to assay for GR translocation, but is not suitable for high throughout screening due to the multiple reagent addition and wash steps required. Recently, a novel cell-based GR assay in Enzyme Fragment Complementation (EFC) format was developed by DiscoveRx (Fremont, CA). The assay uses EFC of b-galactosidase (b-gal) as an indicator of GR-translocation in engineered CHO-K1 biosensor cells. The enzyme acceptor (EA) fragment of b-gal resides in the nucleus , as designed through the use of a proprietary set of sequence additions and modifications. The small peptide enzyme donor (ED) fragment of b-gal is fused directly to the C-terminus of GR, and is localized in the cytoplasm is the absence of receptor signaling. Upon binding to a GR ligand, the complex translocates to the nucleus, where intact enzyme activity is restored by complementation and b-gal activity is detected. We optimized this GR-EFC assay in homogenous 1536-well plate assay format for high throughput screening.
NCGC Assay Protocol Summary:
CHO-K1 cells stably expressing NLS-enzyme acceptor fragment (EA) of b-gal and GR-enzyme donor (ED) fragment of b-gal were maintained in F12 medium (Invitrogen, Carlsbad, CA) at 37 Celsius degrees under a humidified atmosphere containing 5% CO2 and 95% air. The medium contained 10% FBS, 2 mM L-glutamine, 50 U/ml penicillin 50 ug/ml streptomycin, and 250 ug/ml hygromycin and 500 ug/ml G418 (Invitrogen).
GR-translocation was measured beta-gal enzyme activity using the PathHunter Detection Kit containing cell membrane permeablizing reagent and beta-gal substrate (DiscoveRx, Fremont, CA). All compounds were screened as titrations from 0.6 nM to 46 uM final concentration. The assay was performed in 1536-well format as follows:
5 uL cell suspension (1,000 cells)/well
Incubation at 37 Celsius degrees for two hours
1.25 uL 1X detection buffer from the kit supplied by DiscoveRx
Incubation at room temperature for one hour
Read plate in luminescence mode in ViewLux plate reader (PerkinElmer)
Keywords: NIH Roadmap, MLSCN, MLI, MLSMR, GR-EFC, GREFC, qHTS, NCGC
Consider `c1ccc(-c2ccccn2)nc1`, for which the Potency was > 46 µM (inactive). With `NCCCCCCCCCCN`, the Potency is > 46 µM (inactive).

For `O=c1[nH]c2cc(C(F)(F)F)ccc2n1-c1cc(C(F)(F)F)ccc1O`, the Potency is > 46 µM (inactive). The result for `N#C/C(=C\c1c[nH]c2ccccc12)C(=O)c1ccc(O)c(O)c1` reads > 46 µM (inactive); that for `NCCCS(=O)(=O)O`, > 46 µM (inactive). In the case of `Cc1c(N)c(=O)n(-c2ccccc2)n1C`, the Potency is > 20.6 µM (inactive).

With `CC(C)NC[C@H](O)COc1cccc2[nH]ccc12`, the Potency was > 46 µM (inactive). The result for `CN=c1nc(-c2ccccc2)n(-c2ccccc2)s1` reads > 46 µM (inactive); that for `O=c1[nH]c2ccccc2n1CCCN1CCN(C(c2ccccc2)c2ccccc2)CC1`, > 46 µM (inactive); that for `O=C1NC(O)=NC1(c1ccccc1)c1ccccc1`, > 46 µM (inactive). For `Nc1cc(-c2ccncc2)c[nH]c1=O`, the Potency was > 20.6 µM (inactive). Take `N=C(N)SCCc1ccc(CCSC(=N)N)cc1`: the Potency is > 46 µM (inactive).

`O=C(c1cc(O)c(O)c([N+](=O)[O-])c1)c1ccccc1F`: the Potency is > 46 µM (inactive).

On to `O=C1C(SCCO)=C(SCCO)C(=O)c2ccccc21`, for which the Potency is > 46 µM (inactive).

Take `Nc1ccc(O)c(C(=O)O)c1`: the Potency was > 20.6 µM (inactive). For `O=C(O)c1ccccc1Nc1cccc(C(F)(F)F)c1`, the Potency was > 20.6 µM (inactive). Regarding `Cn1cc(C2=C(c3ccc(Cl)cc3Cl)C(=O)NC2=O)c2ccccc21`, the Potency was > 46 µM (inactive).

For `O=C(O)c1cc(=O)c2ccccc2[nH]1`, the Potency was > 46 µM (inactive).

For `COC(=O)c1c(C)[nH]c(C)c1C(=O)c1ccccc1Cc1ccccc1`, the Potency was > 46 µM (inactive). With `CCCSc1ccc2nc(NC(=O)OC)[nH]c2c1`, the Potency is > 20.6 µM (inactive). In the case of `Cc1ccc(O)c(N=Nc2ccccc2)n1`, the Potency is > 46 µM (inactive). On to `N#C/C(=C\c1ccc(O)c(O)c1)C(=O)NCc1ccccc1`, for which the Potency was > 46 µM (inactive).

Regarding `NC[C@@H]1O[C@H](C23CC4CC(CC(C4)C2)C3)Cc2c1ccc(O)c2O`, the Potency was > 46 µM (inactive). As to `O=C(Nc1cccc(C(=O)Nc2ccc(S(=O)(=O)O)c3cc(S(=O)(=O)O)cc(S(=O)(=O)O)c23)c1)Nc1cccc(C(=O)Nc2ccc(S(=O)(=O)O)c3cc(S(=O)(=O)O)cc(S(=O)(=O)O)c23)c1`, the Potency is > 46 µM (inactive). As for `Oc1cc2c(cc1O)CN(C(=S)NCCc1ccc(Cl)cc1)CCC2`, the Potency was > 46 µM (inactive). As for `N#C/C(=C\c1ccc(O)c(O)c1)C(=O)NCCCc1ccccc1`, the Potency is > 46 µM (inactive). Turning to `COc1cc(OC)c(/C=C2/C(=O)Nc3ccccc32)c(OC)c1`, the Potency was > 46 µM (inactive).

Regarding `COc1ccccc1N1CCN(CCN(C(=O)c2ccc(I)cc2)c2ccccn2)CC1`, the Potency is > 46 µM (inactive). Consider `COc1ccccc1CNCCCCCCNCCCCCCCCNCCCCCCNCc1ccccc1OC`, for which the Potency was > 46 µM (inactive).

For the molecule `NC(N)=NC(=O)c1nc(Cl)c(N2CCCCCC2)nc1N`, the Potency was > 46 µM (inactive). The result for `O=C(O)CC[C@@H](C(=O)O)N1C(=O)c2ccccc2C1=O` reads > 46 µM (inactive) and > 9.22 µM (inactive). The result for `CN(C)C(N)=NCCC[C@H](N)C(=O)O` reads > 46 µM (inactive); that for `Oc1ccccc1O`, > 46 µM (inactive). In the case of `NCCNC(=O)c1ncsc1-c1cccc(F)c1` it was > 46 µM (inactive). `CC1(C)CCC=[N+]1[O-]`: the Potency was > 46 µM (inactive). As to `O=C(O)[C@@H]1C[C@@H](C(=O)O)N1`, the Potency was > 46 µM (inactive). The result for `CC(C)(C=O)Cc1cc(C(C)(C)C)c(O)c(C(C)(C)C)c1` reads > 46 µM (inactive); that for `N[C@H](CCCP(=O)(O)O)C(=O)O`, > 46 µM (inactive). As to `C[N+]1(C)CCC(OC(=O)C(c2ccccc2)c2ccccc2)CC1`, the Potency is > 46 µM (inactive). Take `N[C@@H](CC(=O)O)C(=O)O`: the Potency is > 46 µM (inactive).
